PubChem BioAssay
The source made the active and inactive calls.

Legend:
Albumin (Bos taurus) = Albumin (Bos taurus) (UniProt P02769); assay: bovine serum albumin binders on microarray, profiling panel, artefact control for SMM control protein annotation, biochemical, small-molecule microarray, Alexa647 label, 635/667 nm fluorescence (AID 1118); conditions: BSA-A647 binding, fluorescence 635 nm, higher = more signal;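 further: score merges 667 nm emission intensity and signal-to-noise per printed compound spot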
[1] = small-molecule microarray binders of probe aXIP, primary screen, biochemical, NeuroSMM set, 635/667 nm fluorescence (AID 1119); conditions: higher = more signal, called active from +8 up or from −8 down;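 further: probe is the protein aXip251-270 applied at 1 µg/mL to compound-printed slides; binding of probe to printed compounds measured as 667 nm fluorescence plus signal to noise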
[2] = small-molecule binders of probe aNOTCH3, primary screen, biochemical, small-molecule microarray, 635/667 nm fluorescence (AID 1120); conditions: higher = more signal;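 further: probe is a biotin-tagged antibody raised against NOTCH3 rather than NOTCH3 protein; score merges spot fluorescence near 667 nm with spot signal to noise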
[3] = small-molecule binders of probe aNOTCH2, primary screen, biochemical, small-molecule microarray, 635/667 nm fluorescence (AID 1121); conditions: higher = more signal;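 further: score merges feature fluorescence read at 667 nm with its signal to noise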
[4] = molecular target: Carbonic anhydrase 2 (Homo sapiens) (UniProt P00918); assay: CAII small-molecule binders, profiling panel, biochemical, small-molecule microarray, Alexa647-labelled CAII (AID 1122); conditions: CAII-A647 binding fluorescence, higher = more signal
[5] = COS7 lysate on small-molecule microarray, probe aHis, 635 nm (AID 1123); conditions: COS7 cell lysate, fluorescence, higher = more signal;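 further: z-score combines 667nm fluorescence intensity with signal-to-noise per printed compound spot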
[6] = compound binding in COS7 lysate, probe aLAP1, primary screen, cell lysate, small-molecule microarray (AID 1124); conditions: probe aLAP1, fluorescence, higher = more signal;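 further: lysate comes from COS7 cells expressing LAP1 and is applied at 0.3 µg/mL; score merges spot fluorescence near 667 nm with signal-to-noise over triplicate slides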
Sam68 (KHDRBS1) = assay: Sam68 small-molecule binders, primary screen, biochemical, small-molecule microarray, 635 nm fluorescence (AID 1125); conditions: small-molecule microarray binding, higher = more signal;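 further: score merges 667 nm channel intensity with signal to noise over triplicate slides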
[7] = test system: Chordin-like protein 2 (CHRDL2); assay: CHRDL2 small-molecule binders, primary screen, biochemical, small-molecule microarray, 635 nm fluorescence (AID 1126); conditions: small-molecule microarray binding, fluorescence 635 nm; higher = more signal;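 further: printed compound slides probed with Chrdl2 protein at 4 µg/mL for 1 h at 4 C; score merges 667 nm emission intensity with signal to noise over three replicate slides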
[8] = molecular target: Concanavalin-A (Canavalia ensiformis) (UniProt P02866); assay: ConA small-molecule binders, primary screen, artefact control for SMM control protein annotation, biochemical, small-molecule microarray, Alexa647 label, 635 nm (AID 1127); conditions: ConA-A647 binding fluorescence, higher = more signal;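 further: z combines 667 nm emission intensity with signal-to-noise across three replicate slides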
[9] = anti-His antibody binders, primary screen, artefact control for SMM control protein annotation, biochemical, small-molecule microarray, 635 nm fluorescence (AID 1128); conditions: anti-His Alexa647 antibody binding, higher = more signal;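 further: score merges feature fluorescence with signal-to-noise for each printed compound spot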
[10] = test system: Human papillomavirus type 1a E7 protein (residues 1-88); assay: HPV1a E7 small-molecule binders, primary screen, biochemical, small-molecule microarray, residues 1-88, 635 nm (AID 1129); conditions: small-molecule microarray binding, fluorescence 635 nm; higher = more signal
[11] = molecular target: Focal adhesion kinase 1 (Homo sapiens) (UniProt Q05397); assay: small-molecule microarray binders of FAK, primary screen, biochemical, 635/667 nm fluorescence, BSA, DTT (AID 1130); conditions: PTK2 binding, 635 nm fluorescence, higher = more signal;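 further: composite of spot emission at 667 nm and signal to noise over triplicate slides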
[12] = test system: Fibrinogen (Alexa647-labelled); assay: fibrinogen binders on compound microarrays, profiling panel, artefact control for SMM control-protein annotation, biochemical, small-molecule microarray, 635/667 nm fluorescence (AID 1131); conditions: fibrinogen-A647 binding fluorescence, higher = more signal;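 further: z-score merges 667 nm fluorescence with per-spot signal-to-noise over triplicate slides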
[13] = molecular target: Follistatin (Homo sapiens) (UniProt P19883); assay: follistatin binders on small-molecule microarrays, primary screen, biochemical, small-molecule microarray, 635/667 nm fluorescence (AID 1132); conditions: FST binding, 635 nm fluorescence, higher = more signal
[14] = molecular target: Fibroblast growth factor 2 (Homo sapiens) (UniProt P09038); assay: FGF2 binders on small-molecule microarrays, primary screen, biochemical, small-molecule microarray, 635/667 nm fluorescence (AID 1133); conditions: small-molecule microarray binding, FGF2, fluorescence 635/667; higher = more signal
[15] = mitochondrial membrane potential change in A549 cells, profiling panel, cell-based, JC-1 fluorescence, basal, 24 h, 100 nL (AID 1138); conditions: higher = more signal;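 further: A549 lung adenocarcinoma cells under basal conditions with no added stimulus; test concentration not given here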
Lefty1 = Lefty1 binders on small-molecule microarrays, primary screen, biochemical, small-molecule microarray, 635/667 nm fluorescence (AID 1139); conditions: small-molecule microarray binding, fluorescence 635/667; higher = more signal
[16] = test system: wheat germ agglutinin (Triticum aestivum), Alexa647-labelled; assay: wheat germ agglutinin binders on compound microarrays, profiling panel, artefact control for SMM control-protein annotation, biochemical, small-molecule microarray, 635/667 nm fluorescence (AID 1140); conditions: WGA-A647 binding, 635 nm fluorescence, higher = more signal;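 further: score merges 667 nm feature emission with signal to noise over triplicate slides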
[17] = molecular target: Luciferin 4-monooxygenase (Photinus pyralis) (UniProt P08659); assay: firefly luciferase enzyme inhibitors, primary screen, biochemical, luminescence, purified enzyme, 2006 set (AID 1141); conditions: SteadyGlo luminescence, 30 min, higher = more signal, called active from +8 up or from −8 down;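 further: cell-free assay with purified firefly luciferase at 100 ng per well in PBS; test concentration not given here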
Sequence of Luciferin 4-monooxygenase (Photinus pyralis) (P08659 whole entry, looked up): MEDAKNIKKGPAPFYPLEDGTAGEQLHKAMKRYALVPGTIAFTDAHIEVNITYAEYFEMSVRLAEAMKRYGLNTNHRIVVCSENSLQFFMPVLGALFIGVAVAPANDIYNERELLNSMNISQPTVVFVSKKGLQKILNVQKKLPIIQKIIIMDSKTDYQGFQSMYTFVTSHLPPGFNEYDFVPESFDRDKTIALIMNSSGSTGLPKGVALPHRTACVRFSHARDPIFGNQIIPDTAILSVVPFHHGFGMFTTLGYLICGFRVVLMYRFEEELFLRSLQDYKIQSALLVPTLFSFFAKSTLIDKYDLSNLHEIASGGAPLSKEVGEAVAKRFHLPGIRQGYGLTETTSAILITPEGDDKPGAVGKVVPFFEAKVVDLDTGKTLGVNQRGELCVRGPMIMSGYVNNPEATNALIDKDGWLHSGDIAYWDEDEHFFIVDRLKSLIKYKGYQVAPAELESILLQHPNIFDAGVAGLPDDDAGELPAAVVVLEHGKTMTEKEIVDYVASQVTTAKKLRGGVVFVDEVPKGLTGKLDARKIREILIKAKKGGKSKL

Sequence of Concanavalin-A (Canavalia ensiformis) (P02866 whole entry, looked up): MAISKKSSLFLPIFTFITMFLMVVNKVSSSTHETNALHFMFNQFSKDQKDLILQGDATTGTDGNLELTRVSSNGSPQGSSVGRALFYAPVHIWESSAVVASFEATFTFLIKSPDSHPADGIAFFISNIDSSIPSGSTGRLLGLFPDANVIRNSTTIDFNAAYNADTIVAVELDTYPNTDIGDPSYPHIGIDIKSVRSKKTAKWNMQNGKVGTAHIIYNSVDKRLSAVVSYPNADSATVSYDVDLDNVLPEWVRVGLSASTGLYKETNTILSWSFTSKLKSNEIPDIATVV
Sequence of Follistatin (Homo sapiens) (P19883 whole entry, looked up): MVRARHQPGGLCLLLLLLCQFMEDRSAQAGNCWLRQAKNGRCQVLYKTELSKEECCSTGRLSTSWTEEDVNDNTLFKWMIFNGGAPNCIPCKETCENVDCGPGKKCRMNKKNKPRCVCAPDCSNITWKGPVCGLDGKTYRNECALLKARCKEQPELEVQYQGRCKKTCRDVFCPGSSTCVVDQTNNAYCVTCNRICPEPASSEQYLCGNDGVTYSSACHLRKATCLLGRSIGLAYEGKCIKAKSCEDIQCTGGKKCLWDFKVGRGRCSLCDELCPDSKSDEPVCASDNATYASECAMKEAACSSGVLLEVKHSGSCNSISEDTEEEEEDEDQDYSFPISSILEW
Sequence of Fibroblast growth factor 2 (Homo sapiens) (P09038 whole entry, looked up): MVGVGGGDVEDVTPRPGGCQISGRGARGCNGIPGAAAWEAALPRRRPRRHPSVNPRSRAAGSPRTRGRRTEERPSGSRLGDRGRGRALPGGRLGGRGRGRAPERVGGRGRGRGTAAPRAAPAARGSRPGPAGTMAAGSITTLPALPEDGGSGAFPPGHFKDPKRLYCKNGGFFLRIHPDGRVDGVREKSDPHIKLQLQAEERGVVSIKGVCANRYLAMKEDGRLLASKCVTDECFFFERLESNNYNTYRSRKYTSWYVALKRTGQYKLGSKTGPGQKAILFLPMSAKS
Sequence of Albumin (Bos taurus) (P02769 whole entry, looked up): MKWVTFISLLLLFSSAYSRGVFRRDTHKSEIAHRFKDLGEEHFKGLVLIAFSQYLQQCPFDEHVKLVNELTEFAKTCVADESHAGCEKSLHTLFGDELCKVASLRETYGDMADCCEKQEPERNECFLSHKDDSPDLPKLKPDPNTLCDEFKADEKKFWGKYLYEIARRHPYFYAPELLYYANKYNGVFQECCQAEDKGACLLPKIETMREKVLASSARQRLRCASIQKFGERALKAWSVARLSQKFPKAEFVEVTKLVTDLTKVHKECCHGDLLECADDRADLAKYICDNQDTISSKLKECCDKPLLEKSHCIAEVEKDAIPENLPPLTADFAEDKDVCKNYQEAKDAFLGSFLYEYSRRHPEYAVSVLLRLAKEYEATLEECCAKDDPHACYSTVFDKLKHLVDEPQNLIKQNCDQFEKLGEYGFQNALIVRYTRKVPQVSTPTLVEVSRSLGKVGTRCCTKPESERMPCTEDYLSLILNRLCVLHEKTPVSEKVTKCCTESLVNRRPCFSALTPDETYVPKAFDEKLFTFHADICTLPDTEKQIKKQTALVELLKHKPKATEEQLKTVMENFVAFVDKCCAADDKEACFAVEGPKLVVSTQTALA
Sequence of Focal adhesion kinase 1 (Homo sapiens) (Q05397 whole entry, looked up): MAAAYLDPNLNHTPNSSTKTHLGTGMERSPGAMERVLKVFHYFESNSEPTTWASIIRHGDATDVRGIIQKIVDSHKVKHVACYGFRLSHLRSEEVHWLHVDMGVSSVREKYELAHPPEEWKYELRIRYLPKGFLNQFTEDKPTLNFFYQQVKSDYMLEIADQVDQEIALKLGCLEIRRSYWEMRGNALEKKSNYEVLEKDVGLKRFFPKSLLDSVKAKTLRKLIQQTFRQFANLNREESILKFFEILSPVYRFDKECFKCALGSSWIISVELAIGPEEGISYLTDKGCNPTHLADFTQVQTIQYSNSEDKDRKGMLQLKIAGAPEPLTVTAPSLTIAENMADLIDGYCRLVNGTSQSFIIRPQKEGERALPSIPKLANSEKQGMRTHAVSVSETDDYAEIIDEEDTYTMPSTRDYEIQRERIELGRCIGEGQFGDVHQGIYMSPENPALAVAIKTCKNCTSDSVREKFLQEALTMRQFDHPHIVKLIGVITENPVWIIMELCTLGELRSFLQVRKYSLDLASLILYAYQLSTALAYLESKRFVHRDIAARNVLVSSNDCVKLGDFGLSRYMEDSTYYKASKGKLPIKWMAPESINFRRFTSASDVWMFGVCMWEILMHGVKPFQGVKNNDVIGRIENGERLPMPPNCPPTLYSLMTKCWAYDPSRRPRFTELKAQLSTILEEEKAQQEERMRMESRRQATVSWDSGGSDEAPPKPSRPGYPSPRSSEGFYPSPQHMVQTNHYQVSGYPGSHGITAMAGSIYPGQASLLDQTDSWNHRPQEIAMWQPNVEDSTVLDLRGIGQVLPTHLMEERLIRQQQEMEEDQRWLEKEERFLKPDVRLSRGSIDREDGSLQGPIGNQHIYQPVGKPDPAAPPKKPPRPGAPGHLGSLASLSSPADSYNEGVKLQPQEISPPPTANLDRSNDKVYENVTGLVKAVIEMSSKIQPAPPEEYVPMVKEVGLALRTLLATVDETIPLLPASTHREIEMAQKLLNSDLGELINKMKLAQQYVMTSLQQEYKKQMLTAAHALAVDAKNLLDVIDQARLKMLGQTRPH

SMILES | composite z-score (Albumin (Bos taurus)) | composite Z-score [1] | composite z-score [2] | composite z-score [3] | composite z-score [4] | composite z-score [5] | composite z-score [6] | composite z-score (Sam68 (KHDRBS1)) | composite z-score [7] | composite z-score [8] | composite z-score [9] | composite z-score [10] | composite z-score [11] | composite z-score [12] | composite z-score [13] | composite z-score [14] | z-score [15] | composite z-score (Lefty1) | composite z-score [16] | z-score [17]
CCOC(=O)[C@H](CC(C)C)NC(=O)CCC1CC(OC(=O)NCc2ccc3c(c2)OCO3)CC2(CCCC(COC(=O)NCc3cccc(C(F)(F)F)c3)O2)O1 (stereo not given in full) | -0.232 | -0.104 (inactive) | -0.136 | -0.169 | 0.284 | 0.292 | -0.37 | 0.119 | 0.192 | 0.0441 | 0.339 | 0.218 | 0.201 | -0.092 | 0.337 | 0.363 | -0.326 | 0.389 | 0.144 | 0.679 (inactive)
CC(C)CON=C1C[C@@H](O)[C@@H](O)[C@@H]2[C@@H]3C(=O)N(Cc4ccc5c(c4)OCO5)C(=O)[C@@H]3CC[C@H]12 | 0.768 | -0.275 (inactive) | -0.0288 | -0.115 | 0.625 | 0.676 | -0.358 | 1.34 | 0.0987 | 0.957 | 0.193 | 0.689 | 0.0874 | 0.237 | 0.707 | 0.914 | -0.72 | 0.831 | -0.0178 | 1.26 (inactive)
C#CCCCON=C1C[C@@H](O)[C@@H](O)[C@@H]2[C@@H]3C(=O)N(c4ccc(F)cc4F)C(=O)[C@@H]3CC[C@H]12 | 0.314 | -0.488 (inactive) | -0.122 | -0.151 | 0.65 | 0.887 | 0.145 | 1.15 | 0.392 | 0.772 | 0.968 | 1.02 | 0.208 | 0.894 | 0.424 | 0.322 | 0.0852 | 0.662 | 0.0156 | 0.573 (inactive)
CO[C@H]1COC(=O)CC=C[C@@H](C)[C@H](OC)COC(=O)[C@@H]2CCCN2C(=O)CC=C[C@@H]1C | -0.871 | 0.668 (inactive) | -0.0077 | -0.107 | -0.377 | -0.339 | -0.322 | 0.672 | 1.32 | -0.222 | 0.118 | -0.834 | -0.145 | -1.02 | 1.39 | 1.01 | 0.0624 | 1.57 | -0.483 | -0.813 (inactive)
CO[C@H]1COC(=O)[C@@H]2CCCN2C(=O)CC=C[C@@H](C)[C@H](OC)COC(=O)[C@@H](OCc2ccccc2)C=C[C@@H]1C | -0.761 | -1.04 (inactive) | 0.114 | -0.115 | -0.499 | -0.756 | -0.549 | -0.11 | 1.33 | -0.4 | -0.228 | -1.15 | 0.0122 | -0.557 | 1.27 | 1.02 | 0.0486 | 1.5 | -0.83 | 0.168 (inactive)
